Data published in PubChem BioAssay (NCATS).
Records with an inconclusive call do not appear. Activity calls are given as the source filed them. Calls come from the whole dose curve; as a rule, active = well fitted inhibition curve with a large enough effect; inconclusive = small, poorly fitted or top-dose-only effect; inactive = flat fitted curve, though single readings scatter. Where a SMILES comes first, the peptide text is derived from it. [ ]: non-standard residue; d: D form. PhLac = O=C(O)[CH](O)Cc1ccccc1; NMeV = CN[CH](C(=O)O)C(C)C

Legend:
[1] = system: HEK293; test: Cytotoxic Profiling of Annotated Libraries Using Quantitative High-Throughput Screening (AID 1296008); settings: Five cell lines viability, CellTiter-Glo ATP luminescence, 48-72 h; max response: stronger effect = lower value; for max response: % is set by controls: 0 for no effect and ±100 for the full control effect
Summary of the method: (§1)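 Compounds were pin-transferred onto cells and incubated 48 or 72 hr at 37 degree Celsius, 95% humidity. CellTiter-Glo was added, plates sat 10 min at room temperature, then ATP-coupled luminescence was imaged as the viability read-out.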

[2] = system: HaCat; test: as above; settings: Five cell lines viability, CellTiter-Glo ATP luminescence, 48-72 h; max response: stronger effect = lower value
Summary of the method: as §1

[3] = system: KB-3-1; test: as above; settings: Five cell lines viability, CellTiter-Glo ATP luminescence, 48-72 h; max response: stronger effect = lower value
Summary of the method: as §1

[4] = system: NIH3T3; test: as above; settings: Five cell lines viability, CellTiter-Glo ATP luminescence, 48-72 h; max response: stronger effect = lower value
Summary of the method: as §1

[5] = system: HACAT; test: qHTS assay to identify novel small-molecules to repurpose for Merkel cell carcinoma treatment (AID 1296009); settings: MCC and control cell lines, CellTiter-Glo viability, 72 h; at 44.8 µM (top of the series) unless noted
Summary of the method: (§2)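 Cells exposed to NPC (8-point) and MIPE (11-point) compound dilutions for 72 hr at 37 degree celsius; viability read by CellTiter-Glo luminescence, normalized to no-cell and DMSO in-plate controls.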

[6] = system: HEK293T; test: as above; settings: MCC and control cell lines, CellTiter-Glo viability, 72 h; series mostly up to 44.8 µM
Summary of the method: as §2
Note: nearly all actives have a fitted effect of over 60% in size.

CCOC(=O)c1c(C)nn(-c2cccc([N+](=O)[O-])c2)c1C
inactive: outcome [1] | outcome [2] | max response [3] 0.772% | max response [4] 3.21% | outcome [5] | Potency [6]

CC(C)=CCC/C(C)=C/CC/C(C)=C/CC[C@]1(C)CCc2cc(O)cc(C)c2O1
inactive: outcome [1] | outcome [2] | max response [3] 1.67% | max response [4] 1.13% | outcome [5] inactive [at 17.4 µM] | Potency [6]

NC(=O)c1cccc(-c2cc(O)cc(OC(=O)NC3CCCCC3)c2)c1
inactive: outcome [1] | outcome [2] | outcome [3] | max response [4] -15.7% | outcome [5] inactive [at 17.4 µM] | Potency [6]

C=C1[C@@H]2[C@H]3OC(=O)C(=C)[C@@H]3CC[C@@](C)(O)[C@@H]2C[C@@H]1O[C@@H]1O[C@H](CO)[C@@H](O)[C@H](O)[C@H]1O
inactive: outcome [1] | max response [2] -10.8% | max response [3] 1.42% | max response [4] -3.98% | Potency [6]

CCCCS(=O)(=O)Nc1ncnc(OCCOc2ncc(Br)cn2)c1-c1ccc(Br)cc1
inactive: outcome [1] | outcome [2] | outcome [3] | max response [4] 1.6% | outcome [5] | Potency [6]

COC1C=C([C@@H]2CC=C3[C@@]4(C)C(CC[C@]32C)[C@@]2(C)C=CC(=O)C(C)(C)C2C[C@H]4OC(C)=O)C(=O)O1 (stereo not given in full)
inactive: outcome [1] | outcome [2] | max response [3] -0.943% | outcome [4] | outcome [5] inactive [at 17.4 µM] | Potency [6]

COc1cc(CC(COC2OC(CO)C(O)C(O)C2O)c2cc(/C=C/CO)cc(OC)c2O)ccc1O (stereo not given)
inactive: outcome [1] | max response [2] 1.49% | max response [3] 1.74% | outcome [4] | Potency [6]

CC(C)=CCc1ccc(Oc2c(O)cc(C)cc2CO)c(C(=O)O)c1O
inactive: outcome [1] | outcome [2] | outcome [3] | outcome [4] | outcome [5] | Potency [6]

CC(=O)O[C@H]1CC[C@@]2(CI)C(=CC[C@@H]3[C@@H]2CC[C@]2(C)[C@@H]([C@H](C)CCCC(C)C)CC[C@@H]32)C1
inactive: outcome [1] | max response [2] 4.89% | outcome [3] | outcome [4] | outcome [6] inactive [at 9.27 µM]

O=C1Nc2ccc(O)cc2O[C@H]1O[C@@H]1O[C@H](CO)[C@@H](O)[C@H](O)[C@H]1O
inactive: outcome [1] | outcome [2] | outcome [3] | outcome [4] | outcome [5] | Potency [6]

CC(/C=C/C1(O)C(C)CC(O)CC1(C)C)OC1OC(CO)C(O)C(O)C1O (stereo not given)
inactive: outcome [1] | max response [2] -9.66% | outcome [3] | outcome [4] | Potency [6]

CC(=O)c1c(C)cc(O[C@@H]2O[C@H](CO)[C@@H](O)[C@H](O)[C@H]2O)cc1O
inactive: outcome [1] | max response [2] 3.2% | max response [3] -6.9% | max response [4] 0.376% | Potency [6]

CC(=O)OC1C(O)CC(O[C@@H]2O[C@H](CO)[C@@H](O)[C@H](O)[C@H]2O)C2CCC3C(=O)OC(c4ccoc4)CC3(C)C21 (stereo not given in full)
inactive: outcome [1] | max response [2] -6.02% | max response [3] 0.494% | outcome [4] | Potency [6]

Cc1cc(C)cc(NC(=O)Cc2ccc(OC(C)(C)C(=O)O)cc2)c1
inactive: outcome [1] | outcome [2] | outcome [3] | max response [4] -1.99% | outcome [5] | Potency [6]

C=C1CCC2C(C)(C)C(O)CCC2(C)C1CCC(C)CCOC(=O)CCC(=O)O (stereo not given)
inactive: outcome [1] | outcome [2] | max response [3] 1.36% | max response [4] -1.95% | outcome [5] inactive [at 17.4 µM] | Potency [6]

Cc1cn2c(N)c(Cl)cc(C(=O)NCC3CCN(CC(C)C)CC3)c2n1
inactive: outcome [1] | outcome [2] | max response [3] -3.78% | outcome [4] | outcome [5] | Potency [6]

CC(C)C(=O)c1cn(CC(=O)COc2ccc(Oc3ccccc3)cc2)c2ccc(C(=O)O)cc12
inactive: outcome [1] | max response [2] -4.02% | max response [3] -0.497% | max response [4] -1.24% | Potency [6]

CC(=O)OC1C(O)C(C)=C(CCC(C)CC(=O)O)C2(C)CCCC(C)(C)C12 (stereo not given)
inactive: outcome [1] | outcome [2] | max response [3] 0.797% | outcome [4] | outcome [5] | Potency [6]

CC(=O)N[C@H]1[C@H](O[C@H]2CC[C@@]3(C)C(CC[C@]4(C)C3CC=C3C5CC(C)(C)CC[C@]5(C(=O)O)[C@H](O[C@@H]5O[C@H](CO)[C@@H](O)[C@H](O)[C@H]5O)C[C@]34C)C2(C)C)O[C@H](CO[C@@H]2OC[C@H](O)[C@H](O)[C@H]2O[C@@H]2OC[C@@H](O)[C@H](O)[C@H]2O)[C@@H](O)[C@@H]1O (stereo not given in full)
inactive: outcome [1] | max response [2] -15.2% | max response [3] 2.21% | max response [4] -4.54% | outcome [6] inactive [at 9.27 µM]

OC[C@H]1O[C@@H](Oc2ccc(O)c3cccc(O)c23)[C@H](O)[C@@H](O)[C@@H]1O
inactive: outcome [1] | max response [2] -1.01% | max response [3] 3.57% | outcome [4] | Potency [6]

C[C@H]1[C@H](C)CC[C@]2(C(=O)O[C@@H]3O[C@H](CO)[C@@H](O)[C@H](O)[C@H]3O)CC[C@]3(C(=O)O)C(=CCC4[C@@]5(C)CC[C@H](O[C@@H]6O[C@H](CO)[C@@H](O)[C@H](O)[C@H]6O)C(C)(C)C5CC[C@]43C)[C@H]12 (stereo not given in full)
inactive: outcome [1] | outcome [2] | max response [3] 2.34% | max response [4] -5.27% | outcome [5] inactive [at 9.27 µM] | outcome [6] inactive [at 9.27 µM]

COC(=O)C1=COC(OC2OC(CO)C(O)C(O)C2O)C2C1CC(OC(=O)C(O)CC(=O)O)C2C (stereo not given)
inactive: outcome [1] | outcome [2] | outcome [3] | outcome [4] | outcome [5] inactive [at 17.4 µM] | Potency [6]

C=C1[C@H]2CC[C@]3(O)[C@@](CC[C@@H]4[C@](C)(C(=O)O)CCC[C@]43C)(C2)[C@H]1OC(=O)/C(C)=C\C
inactive: outcome [1] | max response [2] -13.2% | outcome [3] | max response [4] 0.4% | Potency [6]

C=CC1C(O[C@@H]2O[C@H](CO)[C@@H](O)[C@H](O)[C@H]2O)OC=C(C(=O)OC)C1CC(=O)O (stereo not given in full)
inactive: outcome [1] | outcome [2] | max response [3] 9.2% | max response [4] 3.11% | outcome [5] inactive [at 17.4 µM] | Potency [6]

C[C@@H]1C[C@H](O)/C=C/[C@H](O)[C@@H](O)CC(=O)O1
inactive: outcome [1] | max response [2] 3.57% | outcome [3] | outcome [4] | Potency [6]

CC(=O)OC[C@@]12[C@H](O)C[C@@H](C)[C@]3(C[C@@H](c4ccoc4)OC3=O)[C@H]1C[C@H](O)C[C@]21CO1
inactive: outcome [1] | outcome [2] | outcome [3] | outcome [4] | outcome [5] inactive [at 17.4 µM] | Potency [6]

Nc1nc(CC(=O)Nc2ccc(CCNCC(O)c3ccccc3)cc2)cs1 (stereo not given)
inactive: outcome [1] | max response [2] -9.93% | outcome [3] | outcome [4] | Potency [6]

CC(C)C(C(=O)N1CCCC1C(=O)O)N(C)C(=O)C(O)Cc1ccccc1 (stereo not given) (H-[PhLac]-[NMeV]-Pro-OH; configuration not given here)
inactive: outcome [1] | max response [2] -7.13% | outcome [3] | max response [4] -4.85% | Potency [6]

CC(CO[C@@H]1O[C@H](COC(=O)/C=C/c2ccc(O)c(O)c2)[C@@H](O)[C@H](O)[C@H]1O)C1(O)COC(=O)C1 (stereo not given in full)
inactive: outcome [1] | max response [2] 3.48% | max response [3] -4.71% | max response [4] -5.15% | Potency [6]

COc1ccc2c(c1)O[C@H](O[C@@H]1O[C@H](CO)[C@@H](O)[C@H](O)[C@H]1O)C(=O)N2
inactive: outcome [1] | max response [2] -4.71% | outcome [3] | outcome [4] | Potency [6]

CO[C@@H]1CC[C@H](OC[C@]2(COC(=O)c3ccc(C)[nH]3)[C@H](OC(C)=O)CC[C@@]3(C)[C@@H]4CC=C(C)[C@@H](C5=C(O)C(=O)OC5O)[C@]4(C)CC[C@@H]32)O[C@H]1C (stereo not given in full)
inactive: outcome [1] | max response [2] -0.118% | outcome [3] | max response [4] -6.06% | Potency [6]

COc1cc2c(cc1O)C1(OC)Cc3ccc4c(c3C1N(C)CC2)OCO4 (stereo not given)
inactive: outcome [1] | max response [2] -3.77% | max response [3] 9.56% | max response [4] 2.76% | Potency [6]

CC(C)(O)C1CC=C(C(=O)OCC2OC(Oc3c(O)cc(C(=O)O)cc3O)C(O)C(O)C2O)CC1 (stereo not given)
inactive: outcome [1] | max response [2] -2.95% | outcome [3] | outcome [4] | Potency [6]

O=c1c2cccnc2n(-c2cccc([N+](=O)[O-])c2)c(=O)n1Cc1ccncc1
inactive: outcome [1] | max response [2] -29.4% | outcome [3] | max response [4] -3.44% | Potency [6]

CC(O)(CC(=O)O)CC(=O)O[C@@H]1[C@@H](O)[C@H](OCCc2ccccc2)O[C@H](CO)[C@H]1O (stereo not given in full)
inactive: outcome [1] | max response [2] -14.4% | max response [3] 7.92% | max response [4] 1.93% | Potency [6]

CNC(=O)[C@H]1O[C@@H](n2cnc3c(NCc4ccc(N)c(I)c4)ncnc32)[C@H](O)[C@@H]1O
inactive: outcome [1] | max response [2] -7.91% | outcome [3] | max response [4] -0.967% | outcome [6] inactive [at 9.27 µM]

CCC(NC(=O)CC(NC(=O)C(CO)NC(=O)C(CC)NC(=O)c1ccc[nH]1)c1ccccc1)C(=O)O (stereo not given)
inactive: outcome [1] | max response [2] -0.876% | outcome [3] | outcome [4] | Potency [6]

COC(=O)CC1(O)C(=O)Nc2ccccc21 (stereo not given)
inactive: outcome [1] | max response [2] -5.67% | outcome [3] | max response [4] 2.12% | Potency [6]

COC(=O)C1=CO[C@@H](O[C@@H]2O[C@H](CO)[C@@H](O)[C@H](O)[C@H]2O)[C@@H]2[C@@](C)(O)[C@@H](O)C[C@]12O
inactive: outcome [1] | max response [2] 3.45% | max response [3] 1.93% | max response [4] -0.0114% | Potency [6]
